Shown are actives, neighbours in structure and some others; about 1.5% of the full set was active somewhere.
cardiac RTF act: cardiac RTF calcium sensitization; P19429+P45379; 340,000 tested, 0.24% active; AID 493008; IANBD-labeled TnC RTF fluorescence at EC20 calcium; 0% EC20 calcium, 100% full calcium; activation, % at 7.2 µM;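 active = activation above the mean over all tested compounds plus 3 SD, cut at about 30% in these data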;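 also: rise in fluorescence read as greater calcium sensitivity of cardiac thin filaments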
CRFBP-R2 block: blocks CRF-induced signaling of the CRF-BP/CRF-R2 complex; AID 588475; 350,000 tested, 0.59% active; HEK293 CRF-R2/CRF-BP, CRF-induced calcium fluorescence; inhibition, % at 11.8 µM;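 active = inhibition of the ligand-induced calcium signal above about 50% at the single tested concentration, limit read from the data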
IDE cell inh: cellular human IDE inhibition | HEK cells, FAbetaB cleavage, fluorescence polarization | inhibition, % at 5.59 µM | 320,000 tested, 0.41% active;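 active = percent inhibition above the average of all tested compounds plus 3 SD, set per screening campaign, cut at about 16% in these data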;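 also: IDE supplied by intact live HEK cells; FP after avidin binding of uncleaved biotin substrate so inhibition keeps polarization high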
Cardiac RTF inh: cardiac RTF calcium desensitization; 340,000 tested, 0.12% active; IANBD-labeled cardiac RTF, Ca2+ fluorescence; P19429+P45379; inhibition, % at 7.15 µM;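 active = inhibition above the mean inhibition of all tested compounds plus 3 SD, cut at about 17% in these data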;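 also: assay run at fixed EC70 calcium of 1.6 mM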
IDE act: activators of human insulin-degrading enzyme in cells. P14735. HEK cells, FAbeta-B cleavage, fluorescence polarization; 0% vehicle, 100% cell-free pure enzyme wells. activation, % at 5.96 µM. 340,000 tested, 0.073% active;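 active = activation above the mean of all tested compounds plus 3 SD, set per screening campaign, cut at about 17% in these data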
CRFR2-BP ag: agonists of human CRF-binding protein/CRF-R2 receptor complex. 350,000 tested, 0.46% active. HEK293 CRF-R2/CRF-BP, calcium dye fluorescence (FLIPR); percent of saturating CRF peptide response. AID 588473. activation, % at 13.2 µM;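 active = activation of at least 50%, plus an integration ratio under a set limit after plate pattern correction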
RTF inh confirm: confirmation of inhibitors of cardiac thin filament calcium sensitivity; shares compounds with Cardiac RTF inh; AID 504635; inhibition, % at 7.15 µM; reconstituted cardiac thin filaments, calcium sensitivity fluorescence; 360 tested, 8% active; in the data active = inhibition above about 18%
A number is an active result; n = inactive; x = no result shown; ! = not confirmed by another sample.

SMILES	cardiac RTF act	CRFBP-R2 block	IDE cell inh	Cardiac RTF inh	IDE act	CRFR2-BP ag	RTF inh confirm
O=C(CSc1nnc(NC(=O)c2c(F)cccc2Cl)s1)Nc1ccccc1F	n	n	n	n	n	n	x
COc1ccc(CCNC(=S)NCCc2ccc(OC)c(OC)c2)cc1OC	x	n	n	x	x	n	x
O=C(O)c1cc(O)c2c(c1)[C@H]([C@H]1c3cc(C(=O)O)cc(O)c3C(=O)c3c(O[C@@H]4O[C@H](CO)[C@@H](O)[C@H](O)[C@H]4O)cccc31)c1cccc(OC3O[C@H](CO)[C@@H](O)[C@H](O)[C@H]3O)c1C2=O (some centres undefined)	n	n	n	53.4	n	n	101.8
O=C(Cn1nc(Cl)nc1Cl)c1ccccc1	n	n	n	n	n	n	x
Cc1cc(F)ccc1S(=O)(=O)N1CCCOC1CNC(=O)C(=O)NCCc1ccco1 (centres undefined)	x	n	x	x	x	n	x
S=c1[nH]nc(-c2ccco2)n1/N=C/C=C/c1ccco1	n	n	n	17.7	n	n	n
COc1ccc(NC(=O)[C@@H](NS(=O)(=O)c2cccc(Cl)c2)C(C)C)cc1S(=O)(=O)N1CCOCC1	n	n	n	n	n	n	x
CC(C(=O)N1CCCCC1)N(C)CC(=O)Nc1cccc(F)c1 (centres undefined)	x	n	n	x	x	n	x
C/C=C1\NC(=O)[C@H](CC(N)=O)N(C)C(=O)C([C@@H](C)O)NC(=O)C(CCCc2ccc(OC)cc2)NC(=O)[C@H](C(C)C)NC(=O)/C(=C\C)NC(=O)[C@H](O)[C@@H](C[C@@H](O)CCCCCCC)NC(=O)[C@H](C)NC(=O)CN(C)C(=O)[C@H](CCC(N)=O)NC1=O (some centres undefined)	n	n	x	n	n	n	x
CCOC(=O)C1(CC2CC2)CCN(Cc2cn(C)c3ccccc23)CC1	n	n	n	17.0	n	n	n
CC(=O)N1c2ccc(S(=O)(=O)N(C)CC(=O)NC3CCCCC3C)cc2CC1C (centres undefined)	n	n	n	n	n	n	x
O=C(OCC1CC(c2ccccc2)=NO1)c1ccc(Br)cc1 (centres undefined)	n	n	n	18	n	n	n
CCC(Oc1ccccc1)C(=O)Nc1nnc(S(=O)(=O)N2CCCCC2)s1 (centres undefined)	n	n	n	18	n	n	n
CC(C)(CNS(C)(=O)=O)SCc1ccc(Cl)cc1	n	n	n	17	n	n	n
Cc1cc(C)n(Cc2ccc(C(=O)N/N=C/c3ccc(-c4ccc([N+](=O)[O-])cc4)o3)o2)n1	n	n	n	29.4	n	n	n
c1ccc(OCCN2CCN(C(c3ccccc3)c3ccccc3)CC2)cc1	n	n	n	n	n	n	x
O=C(O)c1ccc(-n2cccc2/C=C2/SC(=O)N(CC(=O)N3CCCC3)C2=O)cc1	n	n	n	26.0	n	n	n
N#Cc1nc(COc2ccc(F)cc2)oc1N1CCCCC1	n	n	n	24.2	n	n	n
CC(C(=O)O)N1C(=O)/C(=C/C=C/c2ccco2)SC1=S (centres undefined)	n	n	n	87	n	n	40
CCOC(=O)c1c(NC(=O)CC2Nc3ccccc3NC2=O)sc(C)c1C (centres undefined)	n	n	n	n	n	n	x
Cc1ccccc1N1CCN(C2=NC(=O)/C(=C\c3cccs3)S2)CC1	n	n	n	19	n	n	n
COc1ccc(CCNC(=O)CCCCCNc2nc(=S)[nH]c3ccccc23)cc1OC	n	n	n	n	n	n	x
COCc1nnc(NC(=O)c2ccc(S(=O)(=O)N(CC(C)C)CC(C)C)cc2)o1	n	n	n	189	n	n	n
O=C(O)c1ccc(-n2cccc2/C=C2/NC(=O)N(c3ccccc3)C2=O)cc1	n	n	n	17.2	n	n	n
CCC(CC)C(=O)c1c[nH]c(C(=O)NCc2ccc(F)cc2)c1	n	n	n	n	n	n	x
CCc1ccc2oc(C(=O)NC3CCS(=O)(=O)C3)cc(=O)c2c1 (centres undefined)	n	n	n	n	n	n	x
Cc1ccc(C(=O)N2CCCC(C(=O)Nc3cccc(-c4ccc(F)cc4)c3)C2)cn1 (centres undefined)	n	n	n	n	n	n	x
O=C(Cc1cccc([N+](=O)[O-])c1)Nc1ccc(C(=O)N2CCCCC2)cc1	n	n	n	n	n	n	x
O=C(NCCc1c[nH]c2ccccc12)C(=O)NCC1OCCN1S(=O)(=O)c1ccccc1 (centres undefined)	n	n	n	18.5	n	n	n
Cc1ccc(S(=O)(=O)NN=C(c2ccccc2)c2cccs2)cc1	x	n	x	x	x	n	x
